Assay results taken from the supplement of paper PMC3334620.
Whole data set: some 33,000 sequences, median “E-score (-0.5 to 0.5)” near -0.04, cut for the highest 2% near 0.36. This is one part of a sample in which the highest values are shown more often than they occur.

biological target: T1, Hmlalpha2 (UniProt P0CY09); assay: PBM E-score (8-mer binding enrichment) (E-score (-0.5 to 0.5)); higher = stronger / more preferred TF binding; settings: protein concentration: 200 nM; construct: GST-full length
T1 sequence: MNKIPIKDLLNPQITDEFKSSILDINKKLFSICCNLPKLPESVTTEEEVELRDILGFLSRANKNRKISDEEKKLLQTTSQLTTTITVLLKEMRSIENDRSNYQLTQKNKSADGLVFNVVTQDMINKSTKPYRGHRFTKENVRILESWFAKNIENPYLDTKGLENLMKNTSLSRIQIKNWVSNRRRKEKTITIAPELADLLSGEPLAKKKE
Experimental: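 Universal 'all 10-mer' protein binding microarrays (Agilent AMADID 015681) probed with GST-tagged S. cerevisiae TFs (full-length or DBD) made by in vitro transcription/translation (PURExpress), about 100-200 nM. Bound TF was detected with fluorescent anti-GST. Each ungapped 8-mer (which stands for itself and its reverse complement) is scored by the PBM enrichment score (E-score), a modified Wilcoxon-Mann-Whitney statistic from -0.5 to +0.5, computed with the Universal PBM Analysis Suite. Scale: above 0.35 generally sequence-specific binding.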

| Sequence | PBM E-score |
| --- | --- |
| ATACACGA | 0.432 |
| AATGTACT | 0.186 |
| TATACATA | 0.445 |
| GGTCGACC | -0.0813 |
| TTACGCAA | 0.391 |
| GTTGTAGA | 0.325 |
| AGCATGTA | 0.458 |
| ATAACAAG | 0.352 |
| CGTGCCTC | -0.119 |
| ATCTACTC | 0.00965 |
| CCTGGACC | -0.0273 |
| GGTGTGTA | 0.423 |
| CTGTAAGA | 0.0715 |
| CGCGTAAA | 0.454 |
| ACGTGTTA | 0.45 |
| AGATACAA | 0.276 |
| ACACGCCG | 0.274 |
| ACGGCGAT | -0.0673 |
| CGTGTGTA | 0.413 |
| AGGGCCAG | -0.22 |
| GCTTAGAA | -0.00669 |
| TCTATACA | 0.209 |
| GGCGTATA | 0.106 |
| CGAATATA | -0.00331 |
| CTGTTAAA | 0.258 |

| Sequence | PBM E-score |
| --- | --- |
| GCAGTTTA | 0.00455 |
| CTATAACA | 0.335 |
| AGGCTGCC | -0.401 |
| GTTGTGTA | 0.448 |
| ACGTAATC | 0.392 |
| GGGGATAA | -0.178 |
| TGTTTAAA | 0.34 |
| ACACGGGG | 0.3 |
| GAACAAGA | 0.139 |
| CGTACACG | 0.354 |
| CTGTTACA | 0.281 |
| AAAACATT | 0.242 |
| GAGATAAA | 0.0648 |
| CTCGTAGA | -0.0578 |
| ACGTTATA | 0.275 |
| GATCAACA | 0.341 |
| TATGTCAA | 0.426 |
| AACCTCTC | -0.275 |
| ACCTACTA | 0.081 |
| TTGTCAAA | 0.262 |
| CTTATAGA | -0.154 |
| ATCGTGTG | 0.313 |
| AGCCCTAA | 0.00565 |
| GTTGTGGA | 0.0527 |
| GTGTTGGA | 0.224 |

| Sequence | PBM E-score |
| --- | --- |
| ATTTACCA | 0.21 |
| CTAACACA | 0.376 |
| CCGGGGAG | -0.241 |
| CTTCAAAC | -0.0259 |
| CCACTACA | 0.212 |
| GAAACCAA | 0.00698 |
| CTCCCATC | -0.242 |
| TCTGCGCA | -0.00074 |
| ATCAAGTA | 0.217 |
| ATATTACG | 0.352 |
| ATTGATGG | 0.08 |
| GATACATA | 0.32 |
| ATAATACA | 0.38 |
| AATACGCC | 0.0351 |
| ACATGGGC | 0.342 |
| GCCTGTCA | -0.0584 |
| TCAACAGA | 0.149 |
| AGGTCCAA | -0.112 |
| ATCTTGTA | 0.383 |
| GAGCTACC | -0.059 |
| CTTGTACC | 0.0814 |
| ACATAACG | 0.368 |
| AATCATGT | 0.409 |
| AACATCTG | 0.128 |
| AGTAGATG | 0.136 |

| Sequence | PBM E-score |
| --- | --- |
| TTACATAA | 0.474 |
| CATTAACG | 0.277 |
| GAAGACAC | 0.0337 |
| AATCTCCA | 0.042 |
| CCCTCGCC | -0.357 |
| AAGCGTCT | -0.232 |
| AACATAAG | 0.391 |
| CCTGTTAC | 0.176 |
| ACACGCTC | 0.399 |
| AAATGTAC | 0.236 |
| ATGGTAGC | -0.037 |
| CTCTGCAA | -0.0611 |
| CCACCAGG | -0.268 |
| ACCTGAGT | 0.0645 |
| ACATATGG | 0.104 |
| CCATACAC | 0.145 |
| AAATTACA | 0.424 |
| AATTAACC | 0.104 |
| GCCGTGTA | 0.432 |
| ATGTTGTC | 0.364 |
| AGTACACG | 0.437 |
| GAGAATAC | 0.242 |
| CACGGCTC | -0.0568 |
| CGATCCGA | -0.256 |
| CTGATACC | -0.15 |

| Sequence | PBM E-score |
| --- | --- |
| AGCGGGGA | -0.24 |
| CAACACGA | 0.419 |
| ATTACACC | 0.382 |
| CGCTTGCA | -0.0244 |
| CGGGAAGC | -0.026 |
| ATGTTTTA | 0.422 |
| AACTTCAC | 0.121 |
| ACCCCCGA | -0.0909 |
| CTATACAG | 0.0549 |
| AAGTAATG | 0.196 |
| GTTAACAA | 0.366 |
| GGTAATTA | 0.25 |
| AGATACAT | 0.388 |
| AACTCTTG | -0.084 |
| AAGGCTTC | -0.116 |
| CGACGTTA | 0.231 |
| ATCGCGTA | 0.368 |
| AAATTACG | 0.309 |
| AACATATA | 0.286 |
| GCCTTGTA | 0.33 |
| CTGTTTAA | 0.11 |
| TGTTGAAA | 0.37 |
| CGAATACC | -0.0493 |
| GTCAACAC | 0.358 |
| ATTGAGCA | 0.0182 |

| Sequence | PBM E-score |
| --- | --- |
| AGATTACC | 0.0994 |
| GAACCACA | 0.0162 |
| TCGTTAAA | 0.126 |
| AGCATAGC | 0.0169 |
| AGTGCCAC | -0.215 |
| TTCATGAA | -0.00198 |
| AAGCAGGG | -0.116 |
| ATGTTAAA | 0.473 |
| ATGTAATA | 0.48 |
| CCTACACG | 0.393 |
| CGCGTGTA | 0.458 |
| ATACATGG | 0.451 |
| ACATAACC | 0.222 |
| AATTTACT | 0.296 |
| AGCGTGTC | 0.317 |
| AAGGAGCT | -0.163 |
| ACATGGCC | 0.417 |
| CGTTTGAC | 0.0383 |
| GCATAGCC | -0.0671 |
| GGGGCCTA | -0.31 |
| ATACACCG | 0.145 |
| CTCTGTTA | 0.23 |
| ATGATTAC | 0.326 |
| ACATTACA | 0.449 |
| CCCTGGGC | -0.302 |

| Sequence | PBM E-score |
| --- | --- |
| GTACTACA | 0.369 |
| GGGTAAAA | 0.185 |
| GTTACAGA | 0.0217 |
| CCATTAAG | -0.0773 |
| CTGGGATC | -0.141 |
| ATGAACAT | 0.323 |
| AGACTCGA | -0.211 |
| AGGTTCTG | -0.0953 |
| CTTGTATA | 0.289 |
| CCCTGACG | -0.351 |
| ACCGTGTC | 0.264 |
| GATTAACA | 0.413 |
| ACGATGTC | 0.0103 |
| GGTTACAC | 0.314 |
| AGCAATGG | -0.0784 |
| ACCACGAC | -0.0364 |
| AGTATGCG | 0.0952 |
| CTACATGA | 0.421 |
| CCTAGCGC | -0.102 |
| CCACGATC | 0.172 |
| ACGTGTAG | 0.429 |
| AGTATGTA | 0.394 |
| ACTCTCCT | -0.223 |
| AGTGTAAG | 0.116 |
| ACTACACC | 0.166 |
